Measurements published in PubChem BioAssay AID1159580 (chemical genetic matrix, 2015).
Several values for one entry are separate records, joined by “and”; a condition that tells them apart may be missing. Identical values can stand only once. In all, about 5,500 compounds went through this assay and about 2,000 (36%) were called active. Not shown: some 18% with an inconclusive outcome. No stated cut-off is given here; in the data, active means normalized growth mostly below about 0.91 (no sharp cut-off); inconclusive means no clear call, values can overlap the other calls; inactive means mostly above about 0.92. Some of the results follow.

Experiment: chemical genetic growth profiling, strain panel (AID 1159580);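 further: tested at 20 µM; growth read once vehicle control cultures reached saturation at 30 °C; 1 = growth at the plate median or of vehicle wells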
Settings: S. cerevisiae deletion strains, growth OD

Measured: normalized growth

CC[C@@H]1[C@@H](O)N2C3C[C@H]1C1C(O)[C@]4(C[C@@H]12)c1ccccc1N(C)[C@@H]34 (some centres not stated)
inactive: locus YAL013W, strain DEP1, stronger effect = lower value 0.992 | locus YAL021C, strain ccr4, stronger effect = lower value 1.01 | locus YAL026C, strain drs2, stronger effect = lower value 1.04 | locus YAL030W, strain snc1, stronger effect = lower value 1.05 | locus YBL061C, strain skt5, stronger effect = lower value 1.04 | locus YBR009C, strain hhf1, stronger effect = lower value 1.02 | locus YBR021W, strain FUR4, stronger effect = lower value 0.989 | locus YBR023C, strain chs3, stronger effect = lower value 1.05 | locus YBR171W, strain sec66, stronger effect = lower value 1.07 | locus YBR229C, strain ROT2, stronger effect = lower value 0.991 | locus YBR231C, strain swc5, stronger effect = lower value 0.999 | locus YBR279W, strain paf1, stronger effect = lower value 1.04 | locus YCL011C, strain gbp2, stronger effect = lower value 1.02 | locus YCL016C, strain dcc1, stronger effect = lower value 1.02 | locus YCL029C, strain bik1, stronger effect = lower value 0.956 | locus YCL061C, strain MRC1, stronger effect = lower value 1.04 | locus YCL069W, strain vba3, stronger effect = lower value 1.04 | locus YCR088W, strain abp1, stronger effect = lower value 1.04 | locus YDL005C, strain med2, stronger effect = lower value 1.05 | locus YDL035C, strain GPR1, stronger effect = lower value 1.01 | locus YDL040C, strain nat1, stronger effect = lower value 1.03 | locus YDL074C, strain BRE1, stronger effect = lower value 0.972 | locus YDL101C, strain DUN1, stronger effect = lower value 0.984 | locus YDL134C, strain PPH21, stronger effect = lower value 0.986 | locus YDL185W, strain tfp1, stronger effect = lower value 0.963 | locus YDL192W, strain arf1, stronger effect = lower value 0.984 | locus YDR001C, strain nth1, stronger effect = lower value 1.02 | locus YDR069C, strain doa4, stronger effect = lower value 1.04 | locus YDR101C, strain arx1, stronger effect = lower value 0.981 | locus YDR137W, strain rgp1, stronger effect = lower value 1.04 | locus YDR150W, strain NUM1, stronger effect = lower value 1 | locus YDR159W, strain sac3, stronger effect = lower value 0.974 | locus YDR162C, strain NBP2, stronger effect = lower value 0.998 | locus YDR195W, strain ref2 1.03 | locus YDR297W, strain sur2, stronger effect = lower value 1.03 | locus YDR318W, strain mcm21, stronger effect = lower value 0.972 | locus YDR334W, strain swr1, stronger effect = lower value 1.03 | locus YDR335W, strain msn5, stronger effect = lower value 1.03 | locus YDR388W, stronger effect = lower value 0.978 | locus YDR392W, strain spt3, stronger effect = lower value 0.93 | locus YDR502C, strain sam2, stronger effect = lower value 1 | locus YEL003W, strain gim4, stronger effect = lower value 1.03 | locus YEL037C, strain rad23, stronger effect = lower value 1.02 | locus YEL061C, strain CIN8 (second series), stronger effect = lower value 1.04 | locus YEL061C, strain CIN8, stronger effect = lower value 0.995 | locus YER015W, strain faa2, stronger effect = lower value 1.02 | locus YER016W, strain bim1, stronger effect = lower value 1.01 | locus YER110C, stronger effect = lower value 0.977 | locus YER111C, strain swi4, stronger effect = lower value 1.06 | locus YER155C, strain BEM2 (second series), stronger effect = lower value 0.983 | locus YER155C, strain BEM2, stronger effect = lower value 0.991 | locus YER167W, strain BCK2, stronger effect = lower value 0.989 | locus YFR010W, strain ubp6, stronger effect = lower value 1.02 | locus YGL078C, strain dbp3, stronger effect = lower value 0.978 | locus YGL086W, strain mad1, stronger effect = lower value 0.992 | locus YGL167C, strain pmr1, stronger effect = lower value 1.03 | locus YGL173C, strain kem1, stronger effect = lower value 1.02 | locus YGL227W, strain vid30, stronger effect = lower value 1.05 | locus YGL240W, strain doc1, stronger effect = lower value 0.979 | locus YGL248W, strain PDE1, stronger effect = lower value 0.991 | locus YGL253W, strain hxk2, stronger effect = lower value 1.04 | locus YGR078C, strain PAC10, stronger effect = lower value 0.984 | locus YGR135W, strain pre9, stronger effect = lower value 0.96 | locus YGR229C, strain SMI1, stronger effect = lower value 1 | locus YGR252W, strain gcn5, stronger effect = lower value 1 | locus YHR013C, strain ard1, stronger effect = lower value 1.03 | locus YHR027C, strain rpn1, stronger effect = lower value 1.02 | locus YHR030C, strain SLT2, stronger effect = lower value 0.993 and 0.984 | locus YHR079C, strain IRE1 (second series), stronger effect = lower value 0.965 | locus YHR079C, strain IRE1, stronger effect = lower value 0.981 | locus YHR094C, strain hxt1, stronger effect = lower value 0.983 | locus YHR129C, strain ARP1, stronger effect = lower value 0.982 | locus YHR142W, strain chs7, stronger effect = lower value 1.1 | locus YHR200W, strain rpn10, stronger effect = lower value 0.981 | locus YIL066C, strain RNR3, stronger effect = lower value 0.993 | locus YIL073C, strain SPO22, stronger effect = lower value 0.997 | locus YIL125W, strain kgd1, stronger effect = lower value 0.981 | locus YIR030C, strain dcg1, stronger effect = lower value 0.984 | locus YJL092W, strain hpr5, stronger effect = lower value 1.04 | locus YJL095W, strain BCK1 (second series), stronger effect = lower value 1.01 | locus YJL095W, strain BCK1, stronger effect = lower value 0.966 and 1.01 | locus YJL115W, strain asf1, stronger effect = lower value 1.07 | locus YJL129C, strain trk1, stronger effect = lower value 1.06 | locus YJL134W, strain LCB3, stronger effect = lower value 0.993 | locus YJL154C, strain vps35, stronger effect = lower value 1.03 | locus YJL164C, strain tpk1, stronger effect = lower value 1.04 | locus YJL166W, strain qcr8, stronger effect = lower value 1.04 | locus YJL168C, strain set2, stronger effect = lower value 0.97 | locus YJL187C, strain SWE1 (second series), stronger effect = lower value 0.979 | locus YJL187C, strain SWE1, stronger effect = lower value 1.02 | locus YJR043C, strain POL32, stronger effect = lower value 0.973 | locus YJR066W, strain TOR1, stronger effect = lower value 0.926
